The structures appear in SMILES notation. Structures can show the parent of a compound that is named as a salt. ± gives the standard deviation of the averaged measurements. Where only a bound is given, the exact number is not on record here.

For the assay, the system named is Toxoplasma gondii RH (in HFF). Description: parasite growth relative to the screen mean (all compounds = 100%); higher = less inhibition of parasite growth. The conditions noted are these: 5 µM; 72 h; oxygen 21 %. In short, it runs like this: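 Confluent human foreskin fibroblasts in 96-well plates received library compounds by pin transfer at 5 µM final, taken from 10 mM DMSO stocks. Within 2 h the cells were infected with RH β-Gal–GFP Toxoplasma at MOI 1:5 and cultured 72 h at 21% O2. A CPRG β-Gal assay read against in-plate standard curves gave parasite number, and growth is stated relative to the screen mean, where all compounds = 100%, averaged across two screens.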
The molecule `O=C(OCCN1CCCCC1)c1c[nH]c2ccccc12` yielded a parasite growth of 113 ± 7.7%.
As for `CC(C)NC[C@H](O)COc1cccc2[nH]ccc12` [(S)-(-)-Pindolol], the figure is 127 ± 20%.
As for `COc1ccccc1N1CCN(CCN2C(=O)c3ccccc3C(C)(C)C2=O)CC1` [ARC 239 dihydrochloride], the figure is 108 ± 47%; as for `CC(=O)N[C@@H](Cc1c[nH]c2ccccc12)C(=O)OCc1cc(C(F)(F)F)cc(C(F)(F)F)c1`, 108 ± 52%; as for `CCCn1c(=O)[nH]c2nc(-c3ccc(S(=O)(=O)O)cc3)[nH]c2c1=O`, 112 ± 5.7%.
`O=C(O)c1cc(=O)c2c(Cl)cc(Cl)cc2[nH]1` [5,7-Dichlorokynurenic acid] came in with a parasite growth of 136 ± 26%.
With `CCN1CCC[C@H]1CNC(=O)c1cc(S(N)(=O)=O)ccc1OC` [(S)-(-)-Sulpiride], the parasite growth worked out at 93.2 ± 3.8%.
In turn, `CC(=Cc1ccc(C(=O)O)cc1)c1ccc2c(c1)C(C)(C)CCC2(C)C` showed a parasite growth of 120 ± 27%.
On to `CN1CCN(C2=Cc3ccccc3Oc3ccc(Cl)cc32)CC1`, for which the parasite growth amounted to 31.7 ± 7.6%.
The figure for `CC(C)N(CCC(=O)c1ccc2ccccc2c1)Cc1ccccc1` is 77.6 ± 4.8%.
Turning to `CC1(CN2CCC(n3c(=O)[nH]c4ccccc43)CC2)OCc2ccccc2-n2cccc21` (configuration not stated), the parasite growth was found to be 113 ± 47%.
`CCC(NC(C)C)C(O)c1ccc(O)c2[nH]c(=O)ccc12` (configuration not stated) [Procaterol hydrochloride] registered a parasite growth of 132 ± 21%.
The figure for `O=C(O)CCC/C=C\CC1C(O)CC(O)C1/C=C/C(O)COc1cccc(Cl)c1` (racemic) [(±)-Cloprostenol sodium salt] is 121 ± 15%.
As for `CC(C)NCC(O)COc1cccc2[nH]ccc12` (configuration not stated) [Pindolol], the parasite growth is 148 ± 24%.
The figure for `COC(=O)[C@H]1[C@H]2C[C@@H]3c4[nH]c5cc(OC)ccc5c4CCN3C[C@H]2C[C@@H](OC(=O)c2cc(OC)c(OC)c(OC)c2)[C@@H]1OC` [Reserpine] is 78.4 ± 47%.
The figure for `COc1ccc(-c2oc3cc(OC)ccc3c2C(=O)c2ccc(C#N)cc2)cc1` is 81.1 ± 22%; for `CCCCCCC(=O)OC1CC(C)(C)NC(C)(C)C1` [TMPH hydrochloride] it is 123 ± 14%.
`Cc1cccc(C)c1NC(=O)C[N+](C)(C)C`: the parasite growth came out at 123 ± 18%.
With `COc1ccc(Cl)cc1NC(=O)Nc1cc(C)nc2ccccc12`, the parasite growth was determined as 52.7 ± 30%.
The figure for `COc1cc(N)c(Cl)cc1C(=O)CCC1CCN(CCNS(C)(=O)=O)CC1` is 74.1 ± 2.4%; for `CCCCc1nn(-c2ccccc2C(F)(F)F)c(=O)n1Cc1ccc(-c2ccccc2S(=O)(=O)NC(=O)c2sccc2C)cc1` it is 137 ± 20%; for `COc1ccc(CCN(C)CCCOc2ccc(S(=O)(=O)c3c(C(C)C)c4ccccc4n3C)cc2)cc1OC` it is < 0%.

The values above are taken from the supplement of paper PMC4894684.
